The campaign covered roughly 190,000 compounds. About 930 (0.49%) were called active.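 How the source made its calls: active means z-score of insulin promoter reporter brightness in nuclei below -3 at 5 µM, with at least 500 cells counted; inconclusive means wells with under 500 cells, flagged as toxic or sparse; inactive means the rest.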 The list shows a part of the results. Potency and affinity values are given separately.
Assay: insulin promoter down-regulators in MIN6 cells, imaging, high-content screening, mouse beta cells (AID 1628)
Conditions: MIN6 insulin promoter GFP reporter, at 5 µM, active compounds read low

z-score, inactive:
CCC1COC(c2cccn2Cc2ccc(Cl)cc2)=N1 (stereo unspecified) 2.5
Cc1ccc(C(=O)NCCCn2ccnc2)cc1[N+](=O)[O-] 5.54
CCCN1C(=O)S/C(=C\c2ccc(N3CCOCC3)o2)C1=O 9.56
COc1cccc(OC)c1OCCN(C)C 3.98
O=c1oc2cc(O)ccc2cc1-c1nc2c(s1)CCc1ccccc1-2 13.6
CN(C)C(=O)CSc1nnc(-c2cnccn2)n1C 0.77
O=c1[nH]c2ccc(NS(=O)(=O)c3ccc([N+](=O)[O-])cc3)cc2[nH]1 2.55
CCn1cc(C(=O)NCCN(C)CCc2ccccc2)c(=O)c2cc(S(=O)(=O)N(C)C)ccc21 3.87
CCCCNC(=S)NC(=O)c1ccc(Cl)cc1Cl 3.14
Cc1noc(C)c1COc1cccc(C(=O)OC(C)C(=O)Nc2c(C)n(C)n(-c3ccccc3)c2=O)c1 (stereo unspecified) 1.6
CS(=O)(=O)N(CCc1ccccc1)CC(=O)N1CCN(Cc2ccccc2)CC1 0.33
COC(=O)c1ccc(OCCn2cnc3ccccc3c2=O)cc1 0.57
O=C(/C=C/c1cn(CC(O)CN2CCCCC2)c2ccccc12)c1cccs1 (stereo unspecified) 4.58
CN1CCN(C2=CC3=CC(=C(C#N)C#N)CCC3CC2)CC1 (stereo unspecified) 10.9
Cc1ccc(NS(=O)(=O)c2cc(C(=O)O)ccc2Cl)c(C)c1 1.63
CCCN1C(=O)/C(=C/c2c(NCCCOC(C)C)nc3c(C)cccn3c2=O)SC1=S 11.2
COc1ccc(NC2=Nc3ccccc3N3C2=Nc2c(c(C)nn2-c2ccc(C)cc2)C3c2cccnc2)cc1 (stereo unspecified) 3.08
CCOCCCNC(=O)c1ccc(N2CCCC2)c(NS(=O)(=O)c2ccc(C)cc2)c1 3.4
C=CCn1c(=NC(=O)c2cc(-c3cccs3)nc3ccccc23)sc2cc(S(N)(=O)=O)ccc21 8.96
Cc1cccc2cc3c(N)c(C(=O)N4CCCc5ccccc54)sc3nc12 6.25
CC(=O)Nc1ccc(NC(=O)C(=O)c2cn(CC(=O)N3CCCCC3)c3ccccc23)cc1 2.61
COc1cccc(C(=O)Nc2ccccc2C(=O)N2CCCC2)c1 3.3
CCOC(=O)N1CCN(C(=O)NC2CCCCC2)CC1 3.74
CN1CC=C2C(C#N)=C(N)C(C#N)(C#N)C(c3cccc(Cl)c3Cl)C2C1 (stereo unspecified) 14.1
CN(C)c1ccc(/C=C2\SC(=O)N(CCc3nnc(N)s3)C2=O)cc1 3.27
N#C/C(=C/c1ccc(-c2cc(C(=O)O)cc(C(=O)O)c2)o1)c1nc2ccccc2s1 3.02
COc1ccccc1N/C(N)=N/c1nc(C(F)(F)F)cc(=O)[nH]1 3.34
COc1ccc(C(=O)/C=C/c2ccc(N(C)C)cc2)c(OC)c1 15.9
Nc1c(C(=O)N/N=C/c2cccnc2)oc2nc(-c3ccco3)cc(-c3ccco3)c12 5.39
COc1cc(N=Nc2cccc(S(N)(=O)=O)c2)c2ccccc2c1N 5.92
O=C(Nn1c(-c2ccccc2)nc2ccccc2c1=O)c1ccco1 -0.06
CCCOC(=O)CSc1nnc(-c2ccc(Cl)cc2Cl)o1 -1.15
CCOC(=O)c1nn(-c2ccc(Cl)cc2Cl)c(=N)c(C#N)c1C 10.8
CN1CCN(C(=O)/C(=C\c2cccs2)NC(=O)c2cccs2)CC1 6.06
Brc1ccc(Oc2nsnc2N2CCOCC2)cc1 3.88
CCOc1ccc2[nH]c(=O)c(CN(Cc3ccco3)C(CC)c3nnnn3Cc3ccccc3)cc2c1 (stereo unspecified) -2.78
N#Cc1cccc(NC(=O)COC(=O)CCc2nc3ccccc3c(=O)[nH]2)c1 1.59

z-score, active:
CCC(=O)c1cc(F)c(N2CCN(S(=O)(=O)c3ccc(C)cc3)CC2)cc1C -4.01
COc1ccc(S(=O)(=O)NCc2ccncc2)cc1OC -3.36
COc1ccc(NC(=O)CSc2ncccc2C(=O)OC(C)C)cc1OC -5.26
Cc1ccc(C(C#N)c2ccc(C(=O)c3ccc(F)cc3)cc2)cc1 (stereo unspecified) -4.77
COc1cc(C(Nc2ccc3c(c2)OCO3)C(=O)NC2CCCCC2)cc(OC)c1OC (stereo unspecified) -3.78
Cc1ccc(-c2cc(C(F)(F)F)n3nc(C(=O)NCCCn4ccnc4)cc3n2)cc1C -5.59
CS(=O)(=O)N1CCc2cc(-c3csc(NC(=O)Cc4cccs4)n3)ccc21 -3.24
Cc1ccc(C(C)C)c(OCc2nn(CC(=O)c3ccc(Cl)cc3)c3[n+]2CCCCC3)c1 -4.3
COc1ccccc1N1CCN(CC(O)COc2ccc(S(=O)(=O)N3CCOCC3)cc2)CC1 (stereo unspecified) -3.8
Cc1cccc(OCCCCCn2ccnc2)c1C -4.58
COc1ccc(CN2CCN(c3ccccn3)CC2)cc1OCc1ccccc1 -8.87
Clc1ccc(C[n+]2cc(-c3ccccc3)n3c2CCCCC3)c(Cl)c1 -5.27
CS(=O)c1nc(-c2ccc(Br)cc2)cc(-c2ccccc2)c1C#N (stereo unspecified) -4.24
Cc1sc2ncnc(N3CCCCC3C)c2c1C (stereo unspecified) -4.4
O=C(CSc1nnc(-c2cccs2)o1)N1CCOCC1 -4.31
O=C(NCc1cccnc1)c1cnn2ccccc12 -7.96
CCOc1ccc(C2C(C#N)=C(N)SC(N)=C2C#N)c(OCC)c1 -3.06
CCC(=O)NC(c1cccs1)c1cc(Cl)c2cccnc2c1O (stereo unspecified) -4.24
COc1ccc(OC)c(C2=Nn3c(nnc3C3CCCCC3)SC2)c1 -6.49
COc1cc(NC(=O)CN(C)Cc2ccc(OC(F)F)cc2)c(C)cc1[N+](=O)[O-] -4.52
CCOC(=O)c1c(NC(=O)CSc2nnnn2C)sc(C)c1-c1ccc(C)cc1 -3.09
CCOc1cccc(-c2nnc3sc(-c4cc(OC)c(OC)c(OC)c4)nn23)c1 -3.61
O=C(Nc1ccccc1)c1ccccc1NS(=O)(=O)c1ccc(Cl)s1 -3.51
N#Cc1ccsc1NC(=O)COC(=O)c1ccc2ccccc2c1 -6.27
